Test results taken from PubChem BioAssay.
The source made the active and inactive calls. Unless noted, no rule for the calls is given here.

Key:
[1] = resazurin metabolic signal in HepG2 cells – cell-based, resazurin fluorescence, 24 h, PK04 Diversity Set, profiling panel (AID 1172); settings: HepG2 viability, higher = more signal
[2] = budding yeast growth changes without added modifier – OD600, strain BY4716, 24 h, basal condition, primary screen (AID 1173); settings: S. cerevisiae BY4716 growth, OD600, 24 h; higher = more signal, called active from +8 up or from −8 down
[3] = viability profiling in MM1S myeloma cells – cell-based, resazurin fluorescence, basal, 24 h, PK04 Diversity Set, profiling panel (AID 1174); settings: higher = more signal, called active from +8 up or from −8 down;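 also: MM1S multiple myeloma cell line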
[4] = target: Dihydroorotate dehydrogenase (quinone), mitochondrial (Plasmodium falciparum (isolate 3D7)) (UniProt Q08210); test: inhibition of P. falciparum DHODH – biochemical, C-terminal His tag, absorbance 600 nm, primary screen (AID 1175); settings: PfDHODH enzyme, DCIP absorbance 600 nm; higher = more signal, called active from +8 up or from −8 down;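 also: recombinant parasite enzyme with a five histidine tag at its C terminus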
Dihydroorotate dehydrogenase (quinone), mitochondrial (Plasmodium falciparum (isolate 3D7)), sequence (Q08210 whole entry, looked up): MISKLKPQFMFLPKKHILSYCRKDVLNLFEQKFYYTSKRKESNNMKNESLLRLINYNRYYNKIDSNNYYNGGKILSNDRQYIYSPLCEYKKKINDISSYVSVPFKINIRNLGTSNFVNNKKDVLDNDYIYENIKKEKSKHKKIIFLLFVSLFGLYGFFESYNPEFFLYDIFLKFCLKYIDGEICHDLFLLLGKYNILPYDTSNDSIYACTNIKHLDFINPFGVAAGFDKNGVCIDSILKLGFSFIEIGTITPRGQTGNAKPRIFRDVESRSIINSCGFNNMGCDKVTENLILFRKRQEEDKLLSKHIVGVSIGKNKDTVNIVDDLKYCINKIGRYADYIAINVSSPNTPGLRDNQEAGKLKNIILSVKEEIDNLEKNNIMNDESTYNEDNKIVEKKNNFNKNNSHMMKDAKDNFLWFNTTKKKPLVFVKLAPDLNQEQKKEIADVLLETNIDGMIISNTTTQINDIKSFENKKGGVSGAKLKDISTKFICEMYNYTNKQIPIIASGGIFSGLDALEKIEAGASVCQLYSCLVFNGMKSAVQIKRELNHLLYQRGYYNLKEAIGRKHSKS

[5] = inhibition of PAO1 biofilm formation – strain PAO1, LB-PBS medium, absorbance 600 nm, primary screen (AID 1176); settings: P. aeruginosa PAO1 growth/biofilm, A600, 12 h; higher = more signal
[6] = growth modulation of vineyard yeast isolate – strain RM11-1a, OD600, basal, 24 h, primary screen (AID 1177);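 also: cultures grown under basal conditions with no added stressor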; settings: S. cerevisiae RM11-1a growth, OD600, 24 h; higher = more signal, called active from +8 up or from −8 down
[7] = growth of efflux-deficient E. coli DRC39 – strain DRC39, OD650, 24 h, E. coli filamentation inducers, primary screen (AID 1178);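 also: growth measured as culture turbidity by optical density at 650 nm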; settings: E. coli DRC39 acrAB, higher = more signal, called active from +8 up or from −8 down
[8] = growth of efflux-deficient E. coli DRC39 – strain DRC39, OD650, 48 h, E. coli filamentation inducers, primary screen (AID 1179);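 also: screen aims at cell division blockers that make cells filament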; settings: E. coli DRC39 delta-acrAB growth, higher = more signal, called active from +8 up or from −8 down
[9] = viability profiling in RPMI8226 myeloma cells – cell-based, resazurin fluorescence, basal, 24 h, PK04 Diversity Set, profiling panel (AID 1180); settings: higher = more signal;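 also: RPMI8826 multiple myeloma cell line at 5000 cells per well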
[10] = target: E3 ubiquitin-protein ligase XIAP (Homo sapiens) (UniProt P98170); test: small molecules binding XIAP protein – biophysical, small-molecule microarray, fluorescence 635 nm, primary screen (AID 1181); settings: higher = more signal;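 also: score merges 667 nm emission and signal to noise over triplicate slides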
E3 ubiquitin-protein ligase XIAP (Homo sapiens), sequence (P98170 whole entry, looked up, the tested form may be a part): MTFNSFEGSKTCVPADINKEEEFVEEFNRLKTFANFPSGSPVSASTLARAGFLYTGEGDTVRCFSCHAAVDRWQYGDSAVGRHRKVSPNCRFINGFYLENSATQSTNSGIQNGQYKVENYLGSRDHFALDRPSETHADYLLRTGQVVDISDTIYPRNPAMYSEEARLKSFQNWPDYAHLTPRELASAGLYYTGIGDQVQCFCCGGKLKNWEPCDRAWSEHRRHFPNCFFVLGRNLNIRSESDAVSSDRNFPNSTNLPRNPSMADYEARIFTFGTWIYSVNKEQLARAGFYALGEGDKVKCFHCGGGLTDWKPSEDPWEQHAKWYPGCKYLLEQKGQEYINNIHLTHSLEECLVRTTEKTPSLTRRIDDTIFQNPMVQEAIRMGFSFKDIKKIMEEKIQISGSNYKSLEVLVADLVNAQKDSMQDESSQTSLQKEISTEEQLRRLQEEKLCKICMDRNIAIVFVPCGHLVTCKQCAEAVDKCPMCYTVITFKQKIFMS

[11] = test system: XIP peptide (Xip251-270) binding; test: XIP fragment 251-270 binding compounds – biochemical, small-molecule microarray, fluorescence 635/667 nm, 0.1 µg/mL protein, primary screen (AID 1182); settings: fluorescent protein binding, 635 nm, higher = more signal, called active from +8 up or from −8 down
[12] = test system: XIP peptide (Xip251-270); test: compounds binding XIP fragment 251-270 – biochemical, small-molecule microarray, fluorescence 635/667 nm, 0.5 µg/mL protein, primary screen (AID 1183); settings: fluorescence 635 nm, higher = more signal
[13] = blood-stage malaria parasite viability loss – strain 3D7, DAPI fluorescence, 100 nL, primary screen (AID 1184);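 also: parasites grown inside human red blood cells in medium with human serum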; settings: P. falciparum 3D7 growth, 3 d, higher = more signal
[14] = target: Homeobox protein Hox-A13 (Mus musculus) (UniProt Q62424); test: disruptors of Hoxa13 oligonucleotide interaction – biochemical, fluorescence polarization, labeled oligonucleotide, primary screen (AID 1185); settings: Hoxa13:DNA binding, 15 min, higher = more signal, called active from +8 up or from −8 down
Homeobox protein Hox-A13 (Mus musculus), sequence (Q62424 whole entry, looked up): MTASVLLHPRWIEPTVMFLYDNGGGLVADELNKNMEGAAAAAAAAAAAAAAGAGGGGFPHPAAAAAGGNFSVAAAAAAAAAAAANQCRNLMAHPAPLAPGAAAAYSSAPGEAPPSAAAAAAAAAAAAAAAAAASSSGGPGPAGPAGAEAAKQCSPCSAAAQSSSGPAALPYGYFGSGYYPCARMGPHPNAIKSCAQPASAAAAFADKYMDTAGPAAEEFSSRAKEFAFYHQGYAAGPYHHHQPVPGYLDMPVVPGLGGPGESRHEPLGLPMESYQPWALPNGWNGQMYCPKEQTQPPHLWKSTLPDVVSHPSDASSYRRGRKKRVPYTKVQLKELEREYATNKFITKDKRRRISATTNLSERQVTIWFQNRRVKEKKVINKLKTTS

[15] = blockers of DNA damage checkpoint Chk1 activation – imaging, HeLa, hydroxyurea, phospho-Chk1 antibody, percent positive cells, primary screen (AID 1186); settings: hydroxyurea-induced phospho-Chk1 immunofluorescence imaging, higher = more signal
[16] = blockers of DNA damage checkpoint Chk1 activation – imaging, HeLa, hydroxyurea, phospho-Chk1 nuclear intensity, primary screen (AID 1187); settings: hydroxyurea-induced phospho-Chk1 immunofluorescence imaging, higher = more signal

| SMILES | z-score [1] | z-score [2] | z-score [3] | composite z-score [4] | z-score [5] | z-score [6] | z-score [7] | z-score [8] | z-score [9] | composite z-score [10] | composite z-score [11] | composite z-score [12] | z-score [13] | z-score [14] | z-score [15] | z-score [16] |
| --- | --- | --- | --- | --- | --- | --- | --- | --- | --- | --- | --- | --- | --- | --- | --- | --- |
| CN1C(=O)[C@@]2(CCS(=O)(=O)c3ccccc3)N=C(c3ccc(OCCCO)cc3)O[C@H]2c2ccccc21 | 0.316 | 0.369 (inactive) | 0.718 (inactive) | 0.0865 (inactive) | -0.469 (inactive) | 0.64 (inactive) | 0.606 (inactive) | 0.946 (inactive) | -1.09 | 0.205 | 0.489 (inactive) | 0.182 | -2.07 | -6.19 (inactive) | -0.262 (inactive) | 0.146 (inactive) |
| COc1cc2c(cc1OC)CN(C(=O)[C@@H]1[C@H]3C(=O)O[C@H](c4ccccc4)[C@H](c4ccccc4)N3[C@H](c3ccccc3OCCO)[C@@]13C(=O)Nc1ccc(C#CC4(O)CCCCCC4)cc13)CC2 | 0.529 | 0.882 (inactive) | -2.17 (inactive) | 0.44 (inactive) | 2.03 (inactive) | 3.23 (inactive) | -0.236 (inactive) | 1.01 (inactive) | 0.284 | -0.11 | 0.863 (inactive) | 0.822 | -1.67 | 2.22 (inactive) | -0.517 (inactive) | -0.522 (inactive) |
| Cc1ccc(S[C@]2(C(=O)NCc3ccccc3)CC(=O)N(C(C)C)[C@@H]2c2ccc(CO)cc2I)cc1 | 0.059 | -1.93 (inactive) | -1.63 (inactive) | -0.335 (inactive) | -0.0807 (inactive) | -0.964 (inactive) | 0.484 (inactive) | 0.329 (inactive) | -2.35 | -0.253 | 1.17 (inactive) | 0.809 | 0.257 | -2.88 (inactive) | 0.422 (inactive) | 0.953 (inactive) |
| Cc1c(NC(=O)/C(C#N)=C/C=C/c2ccccc2[N+](=O)[O-])c(=O)n(-c2ccccc2)n1C | -1.25 | -0.0708 (inactive) | -0.729 (inactive) | 0.512 (inactive) | -0.6 (inactive) | -0.061 (inactive) | 1.06 (inactive) | -0.241 (inactive) | -1.73 | -0.0172 | 4.09 (inactive) | 0.552 | -0.758 | -3.54 (inactive) | 0.432 (inactive) | 0.721 (inactive) |
| CC(C)(C)OC(=O)CC[C@]1(C(=O)O)N=C(c2ccc(OCCCO)cc2)O[C@H]1c1ccccc1CN=[N+]=[N-] | 0.706 | -0.0245 (inactive) | 0.444 (inactive) | 0.209 (inactive) | -0.788 (inactive) | -0.165 (inactive) | 0.184 (inactive) | 1.25 (inactive) | 0.925 | -0.204 | 0.109 (inactive) | 0.405 | -0.711 | -4 (inactive) | -0.287 (inactive) | -0.499 (inactive) |
| C[C@H]1C2=C3C(CC[C@H]4C(OCc5ccc(F)cc5C(F)(F)F)OC[C@](C)([C@@H]34)N(C(=O)OC(C)(C)C)C2)C(CO)C1CO (some centres undefined) | -1.49 | 0.964 (inactive) | -2.08 (inactive) | -0.108 (inactive) | 2.31 (inactive) | 1.04 (inactive) | -1.36 (inactive) | -0.895 (inactive) | -1.62 | 0.147 | 0.456 (inactive) | 0.724 | -0.736 | -4.04 (inactive) | 0.491 (inactive) | 0.52 (inactive) |
| O=C1O[C@@H](c2ccccc2)[C@@H](c2ccccc2)N2[C@@H](c3ccccc3OCCO)[C@]3(C(=O)Nc4ccccc43)[C@@H](C(=O)NC[C@H](O)c3ccccc3)[C@H]12 | -1.03 | 0.587 (inactive) | -6.16 (inactive) | 1.65 (inactive) | 2.05 (inactive) | 3.08 (inactive) | -0.0586 (inactive) | 0.495 (inactive) | -6.99 | 0.311 | 1.42 (inactive) | -0.303 | -0.692 | -5.34 (inactive) | -0.152 (inactive) | -0.169 (inactive) |
| C=C(CCCC)/C(=C/C[C@@H](OC(=O)c1ccncc1)c1cccc(OCCO)c1)c1cnc2ccccc2c1 | 0.0976 | -1.17 (inactive) | -0.369 (inactive) | -2.5 (inactive) | 2.24 (inactive) | 0.264 (inactive) | 0.879 (inactive) | 0.357 (inactive) | 0.0765 | -0.0261 | 0.389 (inactive) | 0.405 | -3.03 | -3.72 (inactive) | -0.403 (inactive) | -0.342 (inactive) |
| C=CCOC(=O)[C@@H]1[C@H]2C(=O)O[C@H](c3ccccc3)[C@H](c3ccccc3)N2[C@H](c2ccc(OCCOC(=O)[C@H]3C[C@H]4C(=O)N[C@@H](CC(C)C)C(=O)N4[C@H]3c3ccc(O)cc3)cc2)[C@@]12C(=O)Nc1ccc(I)cc12 | 0.206 | 1.26 (inactive) | 0.219 (inactive) | 0.106 (inactive) | 2.44 (inactive) | 1.6 (inactive) | 0.869 (inactive) | 1.2 (inactive) | 0.597 | 0.0819 | 0.234 (inactive) | 0.828 | -1.79 | 0.981 (inactive) | -0.25 (inactive) | -0.115 (inactive) |
